Laboratory results taken from PubChem BioAssay (NCI).
The panel holds about 83,000 compounds, 20% with a hit somewhere; the sample as a whole holds those more often.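 For each line, cells grew in 96-well plates with the test compound present at a single concentration for 48 hours.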 Activity calls are given as the source filed them. The calls were made as follows: active = growth percent below 10; inactive = the rest.

What was measured:
Assay in all cases: NCI-60 one-dose screen, 48 h (100 = growth as untreated, 0 = no growth, -100 = all killed)
NCI-H23 lung = settings: 10 µM unless noted
NCI-H226 lung = settings: 10 µM unless noted
NCI-H322M lung = settings: 10 µM unless noted
HOP-62 NSCLC = settings: 10 µM unless noted
NCI-H460 lung = settings: 10 µM unless noted
HOP-92 NSCLC = settings: 10 µM unless noted
NCI-H522 lung = settings: 10 µM
786-0 renal = settings: 10 µM unless noted
COLO 205 colon = settings: 10 µM unless noted
A549/ATCC NSCLC = settings: 10 µM unless noted

Measured: growth

Cc1cc(C)c(C(=O)c2cccs2)c(C)c1
inactive: NCI-H23 lung 100% | NCI-H226 lung 99.8% | NCI-H322M lung 106% | HOP-62 NSCLC 95.2% | NCI-H460 lung 109% | HOP-92 NSCLC 74.4% | NCI-H522 lung 93.3% | 786-0 renal 100% | COLO 205 colon 103%

CC(=O)Nc1ccc(C(=O)COc2ccc(/C=C3\CCc4ccccc4C3=O)cc2)cc1
inactive: NCI-H23 lung 108% | NCI-H226 lung 94.8% | NCI-H322M lung 108% | HOP-62 NSCLC 113% | NCI-H460 lung 124% | HOP-92 NSCLC 114% | NCI-H522 lung 92.4% | 786-0 renal 97% | COLO 205 colon 143%

Cc1ncc(C(=O)Nc2ccc(CN3CCN(C)CC3)c(C(F)(F)F)c2)cc1C#Cc1cncc2ncccc12
active: 786-0 renal -85.8%
inactive: NCI-H23 lung 45.7% | NCI-H226 lung 46.7% | NCI-H322M lung 51% | HOP-62 NSCLC 59.4% | NCI-H460 lung 61% | HOP-92 NSCLC 60.3% | NCI-H522 lung 86.5% | COLO 205 colon 32.2%

Cc1ccc(OCC(=O)Nc2ccc(Oc3ccccc3)cc2)c([N+](=O)[O-])n1
inactive: NCI-H23 lung 47% | NCI-H226 lung 68.8% | NCI-H322M lung 95% | HOP-62 NSCLC 79.6% | NCI-H460 lung 76.3% | HOP-92 NSCLC 73.7% | NCI-H522 lung 33.2% | 786-0 renal 66.3% | COLO 205 colon 94.5%

O=c1[nH]cc(Nc2cc(Cl)c3nonc3c2[N+](=O)[O-])c(=O)[nH]1
inactive: NCI-H23 lung 91.2% | NCI-H226 lung 92.3% | NCI-H322M lung 110% | HOP-62 NSCLC 102% | NCI-H460 lung 107% | HOP-92 NSCLC 95.5% | NCI-H522 lung 98% | 786-0 renal 105% | COLO 205 colon 109%

CC1C(=O)NC2=Nc3ccccc3C(=O)NN21 (configuration not stated)
inactive: NCI-H23 lung 97.2% | NCI-H226 lung 92.9% | NCI-H322M lung 97.2% | HOP-62 NSCLC 87.8% | NCI-H460 lung 104% | HOP-92 NSCLC 94.9% | NCI-H522 lung 97.5% | 786-0 renal 97.9% | COLO 205 colon 104%

C=CCNC(=O)/C(=C/c1cccc([N+](=O)[O-])c1)NC(=O)c1ccccc1
inactive: NCI-H23 lung 98.6% | NCI-H226 lung 90.5% | NCI-H322M lung 107% | HOP-62 NSCLC 92.4% | NCI-H460 lung 111% | HOP-92 NSCLC 91.9% | NCI-H522 lung 97.5% | 786-0 renal 84.7% | COLO 205 colon 120%

Cc1cc(Br)c(C)cc1Br
inactive: NCI-H23 lung 97.9% | NCI-H226 lung 94.4% | NCI-H322M lung 96.4% | HOP-62 NSCLC 99.4% | NCI-H460 lung 114% | HOP-92 NSCLC 91.4% | NCI-H522 lung 96% | 786-0 renal 101% | COLO 205 colon 110%

COc1ccc(C2CC(c3ccc(Nc4ccnc5cc(Cl)ccc45)cc3)=NN2C(C)=O)cc1 (configuration not stated)
inactive: NCI-H23 lung 84.3% | NCI-H226 lung 79.2% | NCI-H322M lung 98.8% | HOP-62 NSCLC 89.4% | NCI-H460 lung 85.4% | HOP-92 NSCLC 36.5% | NCI-H522 lung 67.3% | 786-0 renal 81.2% | COLO 205 colon 96%

CC1Cc2ccccc2N1C(=O)c1ccc(C(=O)c2ccccc2)cc1 (configuration not stated)
inactive: NCI-H23 lung 98.3% | NCI-H226 lung 78.1% | NCI-H322M lung 91.2% | HOP-62 NSCLC 80.5% | NCI-H460 lung 99.3% | HOP-92 NSCLC 92% | NCI-H522 lung 77.3% | 786-0 renal 86.7% | COLO 205 colon 97.1%

NS(=O)(=O)N(c1cc(C(F)(F)F)cc(C(F)(F)F)c1)C1CCN(Cc2ccc(C(F)(F)F)cc2)CC1
inactive: NCI-H226 lung 78.1% | NCI-H322M lung 45.1% | HOP-62 NSCLC 30.2% | 786-0 renal 42.3%
active: NCI-H23 lung 9.79% | NCI-H460 lung 5.71% | HOP-92 NSCLC 7.48% | NCI-H522 lung -23.3% | COLO 205 colon -59.8%

O=C(Nc1ccc(Cl)cc1)Nc1ccccc1CNc1nc(Nc2ccc(OCCN3CCCC3)cc2)ncc1Cl
active: NCI-H460 lung -77.7% | NCI-H522 lung -17% | 786-0 renal -86.6%
inactive: NCI-H23 lung 33.5% | NCI-H226 lung 97% | NCI-H322M lung 101% | HOP-62 NSCLC 82.2% | HOP-92 NSCLC 72.9% | COLO 205 colon 37.8%

O=C(COc1cccc(/C=C2\Oc3ccc4ccccc4c3C2=O)c1)c1ccc([N+](=O)[O-])cc1
inactive: NCI-H23 lung 93.8% | NCI-H226 lung 85.8% | NCI-H322M lung 106% | HOP-62 NSCLC 87.6% | NCI-H460 lung 100% | HOP-92 NSCLC 81.2% | NCI-H522 lung 35.8% | 786-0 renal 103% | COLO 205 colon 114%

Cn1cnc([N+](=O)[O-])c1Sc1nc(N)nc2nc[nH]c12
active: HOP-92 NSCLC -3.12%
inactive: NCI-H23 lung 52.9% | NCI-H226 lung 74.1% | NCI-H322M lung 77.3% | HOP-62 NSCLC 22.8% | NCI-H460 lung 20.6% | NCI-H522 lung 41.3% | 786-0 renal 14.6% | COLO 205 colon 96.9%

Cc1ccc(C2=NNC(c3sc(Cl)nc3Cl)C2)cc1 (configuration not stated)
inactive: NCI-H23 lung 91% | NCI-H226 lung 84.7% | NCI-H322M lung 83.2% | HOP-62 NSCLC 107% | NCI-H460 lung 104% | HOP-92 NSCLC 115% | NCI-H522 lung 18.1% | 786-0 renal 106% | COLO 205 colon 99.8%

CC1c2ccccc2-c2ccccc2N1C (configuration not stated)
inactive: NCI-H23 lung 105% | NCI-H226 lung 105% | NCI-H322M lung 101% | HOP-62 NSCLC 100% | NCI-H460 lung 105% | HOP-92 NSCLC 86.1% | NCI-H522 lung 87.5% | 786-0 renal 104% | COLO 205 colon 107%

CCc1ccc(-c2nc(SCC(=O)NC3CCCCC3)n[nH]2)cc1
inactive: NCI-H23 lung 55% | NCI-H226 lung 67.8% | NCI-H322M lung 78.4% | HOP-62 NSCLC 94.6% | NCI-H460 lung 90.8% | HOP-92 NSCLC 67.6% | NCI-H522 lung 73.6% | 786-0 renal 73.4% | COLO 205 colon 122%

COc1cc(/C(Cl)=C/C=C/C(=O)c2c(C)[n+]([O-])c3ccc(Cl)cc3[n+]2[O-])cc(OC)c1OC
active: HOP-62 NSCLC 7.24% | NCI-H522 lung -33.4% | COLO 205 colon -14.8%
inactive: NCI-H23 lung 63.7% | NCI-H226 lung 54.3% | NCI-H322M lung 96.3% | NCI-H460 lung 56.6% | HOP-92 NSCLC 68.8% | 786-0 renal 35.1%

CCN1CC2=C(Nc3nc(SC)[nH]c(=O)c3C2c2cc(OC)c(OC)c(OC)c2)/C(=C/c2cc(OC)c(OC)c(OC)c2)C1 (configuration not stated)
inactive: NCI-H23 lung 99.2% | NCI-H226 lung 98.5% | NCI-H322M lung 95.2% | HOP-62 NSCLC 104% | NCI-H460 lung 106% | HOP-92 NSCLC 81.6% | NCI-H522 lung 81.2% | 786-0 renal 96.9% | COLO 205 colon 113%

COc1ccc(CNC(=O)c2c(C)n([O-])c3ccc(OC)cc3[n+]2=O)cc1
active: HOP-92 NSCLC -1.17% | NCI-H522 lung -2.57%
inactive: NCI-H23 lung 98.2% | NCI-H226 lung 110% | NCI-H322M lung 89.7% | HOP-62 NSCLC 105% | NCI-H460 lung 118% | 786-0 renal 96% | COLO 205 colon 108%

O=C(O)CCNS(=O)(=O)c1ccc(-c2ccccc2)cc1
inactive: NCI-H23 lung 98.4% | NCI-H226 lung 92% | NCI-H322M lung 129% | HOP-62 NSCLC 103% | NCI-H460 lung 114% | HOP-92 NSCLC 83.9% | NCI-H522 lung 98.4% | 786-0 renal 106% | COLO 205 colon 111%

CC1CN(/N=C/c2ccc([N+](=O)[O-])o2)C(=N)O1 (configuration not stated)
inactive: NCI-H23 lung 97.1% | NCI-H226 lung 96.3% | NCI-H322M lung 117% | HOP-62 NSCLC 103% | NCI-H460 lung 96% | HOP-92 NSCLC 88.8% | NCI-H522 lung 87.8% | 786-0 renal 108% | COLO 205 colon 113%

O=C(COc1ccc(/C=C2\Cc3ccccc3C2=O)cc1)c1ccc(Cl)cc1
inactive: NCI-H23 lung 89.2% | NCI-H226 lung 97.5% | NCI-H322M lung 123% | HOP-62 NSCLC 101% | NCI-H460 lung 101% | HOP-92 NSCLC 90.7% | A549/ATCC NSCLC 99.6% | 786-0 renal 102% | COLO 205 colon 117%

O=C1C=CC(=O)N1c1ccccn1
inactive: NCI-H23 lung 102% | NCI-H226 lung 108% | NCI-H322M lung 110% | HOP-62 NSCLC 113% | NCI-H460 lung 106% | HOP-92 NSCLC 104% | A549/ATCC NSCLC 96.9% | 786-0 renal 105%

CC1CN(CC(O)c2ccc(Br)cc2)CCO1 (configuration not stated)
inactive: NCI-H23 lung 104% | NCI-H226 lung 109% | NCI-H322M lung 107% | HOP-62 NSCLC 108% | NCI-H460 lung 108% | HOP-92 NSCLC 82.5% | A549/ATCC NSCLC 102% | 786-0 renal 102% | COLO 205 colon 98.1%

FC(F)(F)c1ccc(-c2cnc(-c3nn[nH]n3)nc2NC2CCCCCC2)cc1
inactive: NCI-H23 lung 66% [50 µM] | NCI-H226 lung 70.9% [50 µM] | NCI-H322M lung 51.1% [50 µM] | HOP-62 NSCLC 63.7% [50 µM] | NCI-H460 lung 34.6% [50 µM] | A549/ATCC NSCLC 81.1% [50 µM] | 786-0 renal 49.8% [50 µM]
active: HOP-92 NSCLC -8.27% [50 µM]

O=C(CC1Sc2ccccc2NC1=O)NNc1cccc(Cl)c1Cl (configuration not stated)
inactive: NCI-H23 lung 77% | NCI-H226 lung 73.9% | NCI-H322M lung 73.5% | HOP-62 NSCLC 84.6% | NCI-H460 lung 66.2% | HOP-92 NSCLC 24.4% | A549/ATCC NSCLC 92.3% | 786-0 renal 95.3%

CSc1nc(N)c2c(n1)N(C)C=NS2(=O)=O
inactive: NCI-H23 lung 105% | NCI-H226 lung 101% | NCI-H322M lung 114% | HOP-62 NSCLC 123% | NCI-H460 lung 115% | HOP-92 NSCLC 79.1% | NCI-H522 lung 105% | 786-0 renal 108% | COLO 205 colon 101%

NC(=O)c1cc(Cl)ccc1NC(=O)c1ccccc1-c1ccccc1
inactive: NCI-H23 lung 39.9% | NCI-H226 lung 57.7% | NCI-H322M lung 30% | HOP-62 NSCLC 39% | NCI-H460 lung 13.2% | HOP-92 NSCLC 67.7% | A549/ATCC NSCLC 35.6% | 786-0 renal 26.6%
